Screens: PubChem BioAssay, Broad Institute
MITF TRPM1 inh – reduces MITF-dependent TRPM1 promoter luciferase signal. SK-MEL-5 TRPM1 promoter luciferase, 24 h. inhibition, % at 12.5 µM. 330,000 compounds, 0.83% hits;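 active = mean inhibition across replicates of 60% or more, whatever share of single replicates reaches that level; inconclusive = some that reach 60%, reason not given; inactive = mean inhibition across replicates below 60%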
EWS-Fli block – blocks EWS/Fli oncoprotein-driven transcription | A673 NR0B1-luciferase reporter, viability-normalised | inhibition, % at 12.6 µM | 350,000 compounds, 0.67% hits;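 active = mean inhibition of at least 50% after viability correction, with every replicate also passing that limit; inconclusive = mean reaches 50% but only one of two replicates passes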;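 also: firefly luciferase signal divided by Alamar Blue viability fluorescence both relative to DMSO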
LGR2 antag – inhibitors of bursicon-induced Drosophila LGR2 receptor cAMP signaling | HEK293 LGR2, CRE-luciferase, bursicon-stimulated, 4 h | inhibition, % at 9.99 µM | 380,000 compounds, 0.35% hits;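 active = drop in luminescence signal, shown as inhibition above about 50% in the replicate tests, limit read from the data, passing the limit was not always enough; inconclusive = probably only some replicates passing the limit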;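 also: agonist challenge used bursicon conditioned medium at about half maximal strength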
PGC1a acetyl inh – PGC1a acetylation modulation, inhibitor mode; 350,000 compounds, 0.17% hits; U2OS PGC1a acetylation, AlphaScreen anti-acetyl-lysine; with virally co-expressed GCN5 acetyltransferase; inhibition, % at 15.6 µM;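 active = every replicate shows inhibition of at least 40%; inconclusive = mean inhibition at least 40% but some replicate below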;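 also: 0% = neutral control wells and 100% = positive control wells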
PAX8 inh HTS – inhibitors of PAX8 transcriptional activity in RMG-I cells. 360,000 compounds, 1.2% hits. RMG-I TPO-luciferase reporter, SteadyGlo, 24 h. inhibition, % at 12.6 µM;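 active = mean replicate inhibition at least 60% with every replicate also reaching 60%; inconclusive = only one of the two criteria is met; inactive = mean below 60% and not all replicates reaching 60%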;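 also: luciferase light reporting Pax8 driven TPO promoter activity; plate controls were median of neutral control wells for no effect and mitoxantrone controls for full effect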
LMP1 NFkB inh – inhibitors of Epstein-Barr LMP1-induced NF-kappaB reporter | LMP1-induced NF-kappaB luciferase reporter cells, luminescence | inhibition, % at 12.5 µM | 350,000 compounds, 0.69% hits; in the data active = inhibition above about 41%; inconclusive = no clear call, values can overlap the other calls;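 also: 0% = neutral control wells and 100% = reference inhibitor control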
DNA binding – DNA binding small molecules; shares compounds with EWS-Fli block; salmon sperm DNA acridine orange fluorescence polarization; AC35, µM (doses to about 68 µM), inactives show at the top dose activity change, negative = DNA binding; 640 compounds, 2% hits; AID 720586;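 active = fitted curve reaches a 35% signal fall AC35 below twice the sample's top valid tested dose, actives reach about 48 µM in these data; inactive = the rest, including activity in the rising direction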;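 also: lower polarization ratio signals compound binding to DNA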
* marks the source's active call; other numbers are inactive results. Sampled rows, rich in hits. Any-hit rate of the full collection: about 2.2%.

C[C@H]1CN([C@@H](C)CO)C(=O)c2cc(N(C)C)ccc2O[C@H]1CN(C)Cc1ccc(C(=O)Nc2ccccc2N)cc1 was read as EWS-Fli block 61*, LGR2 antag 10, PGC1a acetyl inh -8, PAX8 inh HTS 3 and DNA binding -8%.
Screening CN1CCN(/N=C/c2ccc(N(C)c3ccccc3)cc2)CC1 returned MITF TRPM1 inh 1, EWS-Fli block -4, LGR2 antag 3, PGC1a acetyl inh -3, PAX8 inh HTS -8 and LMP1 NFkB inh 4.
Screening CCCCCCCCCCCCCCCCCCNc1ccn(C2OC(COP(=O)(O)OCC3OC(n4cc(F)c(=O)[nH]c4=O)CC3O)C(O)C2O)c(=O)n1 (centres undefined) returned MITF TRPM1 inh -3, EWS-Fli block 61*, PAX8 inh HTS 18, LMP1 NFkB inh 23 and DNA binding -6%.
`COc1ccc(/C=C2\SC(=O)N(CCCC(=O)Nc3cc(Cl)ccc3C(=O)O)C2=O)cc1` gave MITF TRPM1 inh 89*, EWS-Fli block 85*, LGR2 antag 30, PAX8 inh HTS 53, LMP1 NFkB inh 74* and DNA binding -10%.
Cc1ccc(N(C)S(=O)(=O)c2ccc(-c3cnc(C4CC4)o3)cc2)cc1 was read as MITF TRPM1 inh 17, EWS-Fli block 52*, LGR2 antag -14, PGC1a acetyl inh -14, PAX8 inh HTS 41 and LMP1 NFkB inh 6.
For C/C=C/c1ccc([C@H]2[C@@H](CO)N3C(=O)CN(S(=O)(=O)c4cccc(F)c4)C[C@@H]23)cc1 the results were EWS-Fli block 52*, LGR2 antag -23, PGC1a acetyl inh -5 and DNA binding -2%.
For COc1ccc(OC)c(-c2nnc3n2N=C(c2ccc(OC)c(OC4CCCC4)c2)CS3)c1 the results were MITF TRPM1 inh 78*, EWS-Fli block 52*, PAX8 inh HTS 89*, LMP1 NFkB inh 48* and DNA binding -13%.
`COc1ccc(/C=C(/C(=O)c2cccs2)N2C=CC=CC2=C(C#N)C#N)cc1` gave MITF TRPM1 inh 46, EWS-Fli block 79*, PAX8 inh HTS -8, LMP1 NFkB inh 0 and DNA binding 2%.
`C(=NNc1ccc2ccccc2n1)c1ccccn1` gave EWS-Fli block 84*, LGR2 antag 99*, PGC1a acetyl inh 35, PAX8 inh HTS 102* and DNA binding 3%.
`Fc1ccc(NC(=S)N/N=C/c2ccc(F)c(F)c2)cc1` gave MITF TRPM1 inh -3, EWS-Fli block -7, LGR2 antag -96, PAX8 inh HTS -1 and LMP1 NFkB inh -2.
COc1ccc(S(=O)(=O)Nc2ccc3c(c2)CC(=O)N([C@@H](C)CO)C[C@@H](C)[C@@H](CN(C)Cc2ccc(C(F)(F)F)cc2)O3)cc1 was read as EWS-Fli block 9, LGR2 antag 15, PGC1a acetyl inh -5 and PAX8 inh HTS 19.
CCc1nc(N)nc(N)c1-c1ccc(Cl)cc1 was read as MITF TRPM1 inh 34, EWS-Fli block 64*, LGR2 antag -13, PGC1a acetyl inh 48*, PAX8 inh HTS 22, LMP1 NFkB inh -3 and DNA binding 6%.
C[C@@H]1CN([C@H](C)CO)C(=O)c2cc(NC(=O)CCCCCC(=O)Nc3ccccc3N)ccc2O[C@H]1CN(C)S(=O)(=O)c1ccc(Cl)cc1 was read as EWS-Fli block 52*, LGR2 antag 6, PGC1a acetyl inh inconclusive and DNA binding -9%.
CCc1ccc(/C=C2\SC(=S)N(CCCC(=O)NC3=NCCS3)C2=O)cc1 was read as EWS-Fli block 77*, LGR2 antag 1, PGC1a acetyl inh -3, PAX8 inh HTS 13, LMP1 NFkB inh 46* and DNA binding 1%.
Screening CCN(CC)S(=O)(=O)c1ccc(O)c(NC(=O)COc2ccc(S(=O)(=O)N3CCOCC3)cc2)c1 returned MITF TRPM1 inh -1, EWS-Fli block 3, LGR2 antag -8, PAX8 inh HTS -4 and LMP1 NFkB inh -4.
COc1ccc2c3c(n(C)c2c1)[C@H](CO)N(C(=O)c1cnccn1)CC31CN(C)C1 was read as EWS-Fli block -4, LGR2 antag 2, PGC1a acetyl inh 9 and PAX8 inh HTS -18.
`CO[C@H]1CN(C)C(=O)c2cc(NC(=O)c3ccc(Oc4ccccc4)cc3)ccc2OC[C@H](C)NC[C@@H]1C` gave EWS-Fli block 58*, LGR2 antag 9, PGC1a acetyl inh -20, PAX8 inh HTS 36 and DNA binding -18%.
For O=C1C=C(NCc2ccccc2)c2ccccc2C1=O the results were MITF TRPM1 inh 104*, EWS-Fli block 44, LGR2 antag 96*, PGC1a acetyl inh -6, PAX8 inh HTS 77* and LMP1 NFkB inh -12.
Screening CSc1ccc(S(=O)(=O)NC(C)c2ccccc2)cc1 (centres undefined) returned MITF TRPM1 inh 2, EWS-Fli block -19, LGR2 antag -2, PGC1a acetyl inh -34, PAX8 inh HTS -5 and LMP1 NFkB inh 3.
For C[n+]1ccc(/C=C/c2ccc(Br)cc2)cc1 the results were MITF TRPM1 inh 58, PGC1a acetyl inh 5 and LMP1 NFkB inh -10.
Screening COc1ccc(C2=Nn3c(nnc3-c3ccccc3OC)SC2)cc1OCC1CC1 returned MITF TRPM1 inh 52, EWS-Fli block 62*, LGR2 antag 35, PGC1a acetyl inh -24, PAX8 inh HTS 78*, LMP1 NFkB inh 15 and DNA binding -14%.
For CN(C)[C@@H]1CCC[C@@H]1OC(=O)C(c1ccccc1)c1ccccc1 the results were MITF TRPM1 inh -7, EWS-Fli block 87*, LGR2 antag 7, PGC1a acetyl inh -4, PAX8 inh HTS -23, LMP1 NFkB inh -1 and DNA binding -1%.
Cc1cccc(-c2nsc(SCC(=O)N3CCCC3)n2)c1 was read as MITF TRPM1 inh -75, PGC1a acetyl inh 95*, PAX8 inh HTS -160 and LMP1 NFkB inh -13.
CCN1C/C(=C\c2cccc([N+](=O)[O-])c2)C(=O)/C(=C/c2cccc([N+](=O)[O-])c2)C1 was read as MITF TRPM1 inh 93*, EWS-Fli block 82*, LGR2 antag 24, PGC1a acetyl inh 13, PAX8 inh HTS 55 and LMP1 NFkB inh 91*.
For COc1cc(-c2onc3ccc(Br)cc23)cc(OC)c1OC the results were MITF TRPM1 inh 1, EWS-Fli block 56*, LGR2 antag 18, PGC1a acetyl inh 1, PAX8 inh HTS 26 and LMP1 NFkB inh 13.
`C/C=C/c1ccc([C@H]2[C@@H](CO)N3C(=O)CN(S(=O)(=O)c4cccc(F)c4)C[C@H]23)cc1` gave EWS-Fli block 17, LGR2 antag 4 and PGC1a acetyl inh -14.
CN(C)c1ccc(-c2ccnc3c2CC(C)(C(=O)NCc2ccco2)O3)cc1 (centres undefined) was read as EWS-Fli block 64*, LGR2 antag -5, PAX8 inh HTS -11 and DNA binding 3%.
For Nc1ncccc1OCc1cccc(C(F)(F)F)c1 the results were MITF TRPM1 inh 2, EWS-Fli block -6, LGR2 antag -15, PAX8 inh HTS -4 and LMP1 NFkB inh -10.
